Laboratory results: PubChem BioAssay AID2546 (National Center for Advancing Translational Sciences (NCATS), 2010)
About 11,000 (3.5%) of roughly 310,000 compounds were called active. Where a call stands in place of a potency, no number is given. Not shown: some 8% with an inconclusive outcome. Many of the other results were omitted from the sample, so actives are more common in it than they were. Values without a mark were called inactive. Calls follow the shape of the dose curve; as a rule, active = well fitted inhibition curve with a large enough effect; inconclusive = small, poorly fitted or top-dose-only effect, or effect the other way; inactive = flat fitted curve, though single readings scatter.

assay: VP16 counterscreen qHTS for inhibitors of ROR gamma transcriptional activity; details: Drosophila S2 Gal4-VP16 UAS-luciferase, luminescence, 20 h; series mostly up to 53.6 µM;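 also: Gal4-VP16 expression switched on by copper sulfate through the metallothionein promoter; nearly all actives have a fitted effect of over 50% in size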
Potency is read from the fitted curve at half-maximal effect.

| SMILES | Potency | activity, negative = inhibition |
| --- | --- | --- |
| Cc1cc(NC(=O)COc2ccc(Cl)cc2Cl)n(CCC#N)n1 | inactive |  |
| Cc1cc(C(=O)Cn2cnc3cc([N+](=O)[O-])ccc3c2=O)c(C)n1CC1CCCO1 (configuration not stated) | inactive |  |
| Cc1occc(=O)c1OCc1c(Cl)cccc1Cl | inactive |  |
| Cc1ccc2cccc(OCCCOc3ccccc3CO)c2n1 | inactive |  |
| COc1ccccc1-c1nc(N2CCN(C)CC2)c2ccccc2n1 | inactive |  |
| O=C1C=C(c2ccc(Cl)cc2)C(=O)N1Nc1ccccc1 | 3.98 µM (active) |  |
| C(=N\n1cnnc1)/c1cccnc1 | inactive |  |
| COc1ccc(-c2noc(CNC(=O)C(C)Oc3ccccc3)n2)cc1 (configuration not stated) | inactive |  |
| O=C(NCCc1cccc(F)c1)C1CCCN(c2nc3ccccc3s2)C1 (configuration not stated) | inactive |  |
| Cc1ccc(-n2[nH]c(C)c(/C=N/N3C(=O)c4cccc5cccc(c45)C3=O)c2=O)cc1 | 12.6 µM (active) |  |
| N#C/C(=C(/O)COC(=O)COc1ccc(Cl)cc1)c1nc2ccccc2[nH]1 | 12.6 µM (active) |  |
| N#CCC(=O)NC1CCC(CC2CCC(NC(=O)CC#N)CC2)CC1 (configuration not stated) | inactive |  |
| CC(C)Cc1nnc(NC(=O)CN2C(=O)NC3(CCCCC3)C2=O)s1 | inactive |  |
| Cc1nc2c(c(=O)n1Cc1ccco1)c1nc3ccccc3nc1n2Cc1ccccc1 | inactive |  |
| CN(Cc1ccccc1Cl)C(=O)C1CCC(=O)N(CCc2cccc(F)c2)C1 (configuration not stated) | inactive |  |
| COc1ccc(S(=O)(=O)N(CC(=O)N/N=C/c2ccccc2C(=O)O)c2ccccc2OC)cc1 | inactive |  |
| COCCN(C(=O)CCC(=O)Nc1nccs1)C(C(=O)NCCC(C)C)c1ccc(F)cc1 (configuration not stated) | 3.55 µM (active) |  |
| COc1ccc(NC(=O)CCCNC(=O)Cn2cnc3sc4c(c3c2=O)CCCC4)cc1OC | inactive |  |
| O=C1/C(=C\c2cccnc2)CN(Cc2ccccc2)C/C1=C\c1cccnc1 | 2 µM (active) |  |
| O=C(CC(O)(C(F)(F)F)C(F)(F)F)Nc1ccc(Cl)c(Cl)c1 | 5.01 µM (active) |  |
| O=C(N/N=C/c1ccccn1)c1cccc(NC(=O)c2ccc(Cl)cc2)c1 | inactive |  |
| Cc1nc2sc(C(c3ccco3)N3CCOCC3)c(O)n2n1 (configuration not stated) | inactive |  |

| SMILES | Potency | activity, negative = inhibition |
| --- | --- | --- |
| CCOc1ccc(N(CC(=O)Nc2cccc(OC)c2)S(C)(=O)=O)cc1 | inactive |  |
| COC(=O)c1sccc1NC(=O)COc1ccc(Cl)cc1 | inactive |  |
| Cc1nnc(SCC(N)=O)n1CC1CCCO1 (configuration not stated) | inactive |  |
| CC1CCCCN1C(=S)NCc1ccccc1 (configuration not stated) | inactive |  |
| COc1ccc(/C=N/NC(=O)c2ccccc2)cc1OS(=O)(=O)c1ccccc1 | inactive |  |
| COc1cc(/C=C2\C(=N)N3N=C(CC(=O)N4CCOCC4)SC3=NC2=O)cc(OC)c1OC | inactive |  |
| O=c1[nH]cccc1-c1nc2ccccc2n1Cc1ccc(Cl)cc1 | inactive |  |
| N#CNC1=NCN(CCc2ccccc2)CN1 | inactive |  |
| O=[N+]([O-])c1ccc2nc(-c3ccccn3)[nH]c2c1 | 6.31 µM (active) |  |
| CCOC(=O)c1c(-c2ccccc2)csc1NC(=S)NC(=O)c1ccccc1 | 6.31 µM (active) |  |
| COc1ccc(Nc2nc(=O)[nH]nc2C)cc1 | inactive |  |
| CCCn1c(=O)c(C(=O)Nc2cc(C)ccn2)c(O)c2ccccc21 | inactive |  |
| O=C(COC(=O)CCCSc1nc2ccccc2[nH]1)Nc1ccc(Oc2ccccc2)cc1 | inactive |  |
| C#CCN(N(C)c1ncc(C(F)(F)F)cc1Cl)S(=O)(=O)c1ccc2ccccc2c1 | inactive |  |
| Cc1cc(C)cc(NC(=O)NC2CCCCCCC2)c1 | inactive |  |
| CC(C)OCCCNC(=O)c1cc(Sc2ccc(F)cc2)nc2ccccc12 | inactive |  |
| COc1ccc(NC(=O)CN(C)C(=O)CNC(=O)C2CCCCC2)cc1 | inactive |  |
| CSC(=S)N/N=C/c1c[nH]c2ccccc12 | 0.891 µM (active) |  |
| O=C(CCl)NNc1nc(-c2ccccc2)c2cc(Cl)ccc2n1 | 17.8 µM (active) |  |
| Cc1cc(N/N=C/c2ccccc2F)c2ccccc2n1 | inactive |  |
| O=C(Nc1ccc(NC(=O)c2ccccc2F)cc1)c1ccccc1F | inactive |  |
| c1ccc(-c2cn3c(n2)CCc2ccc4cccnc4c2-3)cc1 | 7.94 µM (active) |  |

| SMILES | Potency | activity, negative = inhibition |
| --- | --- | --- |
| CCCc1cc(C(=O)N2CCCC(CO)(CCCc3ccccc3)C2)n(C)n1 (configuration not stated) | inactive |  |
| COc1cc2c(cc1OC)C(c1cccc([N+](=O)[O-])c1)=NCC2 | inactive |  |
| CN(C)CCN(C(=O)C1=COCCO1)c1nc2ccc(Cl)cc2s1 | inactive |  |
| Cc1ccc(C(=O)N/C(=C\c2cn(S(=O)(=O)N(C)C)c3ccccc23)C(=O)N2CCCC2)cc1 | inactive |  |
| O=S(=O)(NC1CCCCC1N1CCC(O)CC1)c1ccc(Cl)cc1 (configuration not stated) | inactive |  |
| COc1ccc(C(=O)Nc2ccc(NC(=O)C(C)C)nc2)cc1 | inactive |  |
| COC(=O)C1(O)CC(C(C)C)=NN1C(=O)c1ccc(Cl)cc1 (configuration not stated) | inactive |  |
| O=C(NCCCO)c1cc2c([nH]c3ccccc32)c(-c2ccc(F)cc2)n1 | inactive |  |
| Cc1ccc2c(cnn2C(=O)CCC(=O)NC2CCCC2)c1 | inactive |  |
| CCOc1ccccc1/C=N/NC(=O)CNC(=O)COc1ccccc1 | inactive |  |
| O=C(Nc1ccc(Br)cc1)c1cc(S(=O)(=O)Nc2ccccn2)ccc1Cl | inactive |  |
| C/C(=N/NC(=O)c1ccc(Br)o1)c1ccc(C)o1 | inactive |  |
| O=[N+]([O-])c1ccccc1/C=N/n1c(COc2ccccc2)n[nH]c1=S | inactive |  |
| CC(C)(C)c1cc[n+](-c2[nH]c(=O)sc2/C=N/N=C(\[O-])c2ccccc2)cc1 | inactive |  |
| Cn1sc(NC(=O)c2ccccc2)nc1=O | inactive |  |
| C=C(C(C)=O)C(O)c1cccs1 (configuration not stated) | inactive |  |
| CC(C)(COC(=O)Nc1ccccc1)COC(=O)Nc1ccccc1 | inactive |  |
| CCCN1CCC(=O)N(C(CSc2ccc(OC)cc2)Cc2ccccc2)CC1 (configuration not stated) | inactive |  |
| O=C(CC1CCCCC1)NCc1ccccc1 | inactive |  |
| O=C(O)C1CC=CCC1C(=O)Nc1ccccc1C(=O)N1CCN(c2ccccc2)CC1 (configuration not stated) | inactive |  |
| CN(Cc1cccnc1)C(=O)c1cc(COc2ccc3ncccc3c2)on1 | 2.82 µM (active) |  |
| Cc1[nH]c2ccccc2c1C(=O)CN1CC(C)CC(C)C1 (configuration not stated) | inactive |  |

| SMILES | Potency | activity, negative = inhibition |
| --- | --- | --- |
| CCCS(=O)(=O)N1CCN=C1SCc1cccc(F)c1 | inactive |  |
| CCOC(=O)c1c(-c2ccc(C)cc2)csc1/N=C(\C)C1=C(O)c2ccccc2C1=O | inactive |  |
| O=C1CSC(=S)N1/N=C/c1ccc(O)c([N+](=O)[O-])c1 | inactive |  |
| COc1ccc(CCNC(=O)C(=O)NCC2OCCN2S(=O)(=O)c2ccc(OC)c(C)c2)cc1 (configuration not stated) | inactive |  |
| Cc1ccc(/C=N/NC(=O)CSc2ccccn2)o1 | inactive |  |
| COc1ccc(NC(=O)C/C(C)=N/NC(=O)c2cnccn2)cc1Cl | inactive |  |
| O=c1cc(-c2ccc(O)cc2)oc2c(-c3cc(-c4cc(=O)c5c(O)cc(O)cc5o4)ccc3O)c(O)ccc12 | inactive |  |
| O=c1cc(-c2ccc(O)c(O)c2)oc2cccc(O)c12 | 12.6 µM (active) |  |
| CC(=O)Nc1cccc(NC(=O)c2c(-c3ccccc3)noc2C)c1 | inactive |  |
| CCc1ccccc1N(CC(=O)NCC1CCCO1)C(=O)CCC(=O)Nc1nccs1 (configuration not stated) | inactive |  |
| COCc1cc(C)n(CC(=O)NCC2CCCO2)c(=O)c1C#N (configuration not stated) | inactive |  |
| COc1ccc(C(=O)NC(=S)Nc2ccc(Cl)cn2)cc1OC | 12.6 µM (active) |  |
| Cc1nc2ccc(S(=O)(=O)N(C)CC(=O)NC(C)c3ccccc3)cc2s1 (configuration not stated) | inactive |  |
| CCCCC(C(=O)OCC(=O)c1ccc(OC)cc1)N1C(=O)c2ccccc2C1=O (configuration not stated) | inactive |  |
| Cc1cc(NC(=O)c2ccccc2C)no1 | inactive |  |
| COc1ccc(C(=O)NC(=S)NNC(=O)c2c(-c3ccccc3)noc2C)cc1 | 5.62 µM (active) |  |
| CCN(CC)c1ccc(/C=N/Nc2nc(C)cc(C)n2)c(O)c1 | 4.47 µM (active) |  |
| O=C(CSCC(=O)Nc1cccc([N+](=O)[O-])c1)Nc1ccccc1 | inactive |  |
| CCOC(=O)c1c(NC(=O)C(C)Sc2c[nH]c3ccccc23)sc2c1CCC2 (configuration not stated) | inactive |  |
| COc1ccc(-c2csc(Nc3ccccn3)n2)cc1 |  | -8.73% [at 10 µM] |
| CN(CCc1ccccn1)C(=O)c1ccc(OC2CCN(CCc3ccccc3)CC2)cc1 | inactive |  |
| Cc1ccc(/C=N/NC(=S)NC2CCCCC2)o1 | 2 µM (active) |  |

| SMILES | Potency | activity, negative = inhibition |
| --- | --- | --- |
| Cc1sc2ncn(CC(=O)NCCCC(=O)N3CCN(c4ccccc4F)CC3)c(=O)c2c1C | inactive |  |
| COc1c(O)cc2oc(-c3ccc(O)c(O)c3)cc(=O)c2c1O | inactive |  |
| Cc1occc(=O)c1OCc1ccc(F)cc1 | inactive |  |
| Cc1cc(Cl)c2oc(C(=O)N(C)C(C)c3ccccn3)c(C)c2c1 (configuration not stated) | inactive |  |
| CN(C)S(=O)(=O)c1cccc(NC(=O)COC(=O)c2cc(=O)[nH]c(=O)[nH]2)c1 | inactive |  |
| COC(=O)[C@H](C)NC(=O)Nc1ccc(OC(F)(F)F)cc1 | inactive |  |
| O=c1c([N+](=O)[O-])cc(C(F)(F)F)cn1Cc1cccc(Cl)c1 | inactive |  |
| Cc1ccccc1CN1CCNC(=O)C1CC(=O)NCCC1=CCCCC1 (configuration not stated) | inactive |  |
| CCOC(=O)C1(Cc2cccc(OC)c2)CCCN(C(=O)CCSC)C1 (configuration not stated) | inactive |  |
| COc1ccc2c(C)c(CCC(=O)NC3CC3)c(=O)oc2c1C | inactive |  |
| Cc1ccsc1C(=O)N/N=C/c1ccc([N+](=O)[O-])cc1 | inactive |  |
| O=C(c1cc(C(F)(F)F)cc(C(F)(F)F)c1)N1CCC[C@@]2(CCN(c3ccccn3)C2)C1 | inactive |  |
| Cc1cc(Oc2ccc(Cl)cc2)nc(SCC(=O)c2ccccc2)n1 | inactive |  |
| CC1CC(C)(C)NC(=S)N1CCC(=O)N1CCN(Cc2ccccc2)CC1 (configuration not stated) | inactive |  |
| O=C(CN1CCCCCC1)Nc1c(Cl)cc(Cl)cc1Cl | inactive |  |
| CN(CCNC(=O)c1cc2c(-c3ccccc3F)nn(C)c2s1)C1CCCCC1 | inactive |  |
| CC(C)(C)c1ccc(Oc2ccc(N)cc2)cc1 | 7.08 µM (active) |  |
| O=C(CSc1cccc2cccnc12)N/N=C/c1cccnc1 | 20 µM (active) |  |
| COc1ccc(NC(=O)CCNC(=O)Cn2cnc3sc4c(c3c2=O)CCCC4)cc1OC | inactive |  |
